# Screening data deposited in PubChem BioAssay by National Center for Advancing Translational Sciences (NCATS).
# A selection: hits, their analogues and other compounds. The true share with any hit is near 21%.
# ELG1 DNA repair: blocks ELG1-dependent DNA repair in HEK293T cells | AID 504467 | 330,000 tested, 2.3% active | Potency, µM (highest dose often 46.1 µM), actives largely listed as inhibitors | HEK293T ELG1-luciferase reporter, luminescence, 16 h; DNA damage induced by 5-fluorouridine; further: nearly all actives have a fitted effect of over 55% in size
#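 Quantitative HTS, concentration-response format. 2,000 cells/well co-treated with 5-fluorouridine and compound, 16 hr in 5% CO2 at 37 °C; ONE-Glo luminescence read after 30 min.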
# DT40 TDP1 CPT: DT40-hTDP1 cell growth loss with CPT. chicken DT40 Tdp1-/-;hTDP1 cells + 20 nM CPT, ATP luminescence, 48 h. Potency, µM (top dose mostly 46.2 µM), actives largely listed as inhibitors. 420,000 tested, 12% active; further: nearly all actives have a fitted effect of over 55% in size
#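 Chicken DT40 Tdp1-/- cells complemented with human TDP1, 400 cells/well, exposed to compounds plus 20 nM camptothecin for at least 48 h at 37 C; viability read as ATP content by CellTiter-Glo luminescence.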
# Gal4-VP16 FLuc: inhibits Gal4-VP16 luciferase reporter, ROR gamma counter-screen; 310,000 tested, 3.5% active; AID 2546; Drosophila S2 Gal4-VP16 UAS-luciferase, luminescence, 20 h; Potency, µM (highest dose often 53.6 µM), hits mostly inhibitors;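 further: Gal4-VP16 expression switched on by copper sulfate through the metallothionein promoter; nearly all actives have a fitted effect of over 50% in size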
# DT40 TDP1 no CPT: qHTS for Inhibitors of human tyrosyl-DNA phosphodiesterase 1 (TDP1): qHTS in cells in absence of CPT. DT40 Tdp1-/- hTDP1 cells, no CPT, ATP luminescence, 48 h. Potency, µM (top dose mostly 46.2 µM), most hits filed as inhibitors. 420,000 tested, 15% active. AID 686978, 2013; further: nearly all actives have a fitted effect of over 55% in size
#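 Chicken DT40 Tdp1-/- cells complemented with human TDP1, screened without camptothecin (DMSO vehicle only), 400 cells/well. Compounds pin-transferred, cells incubated at 37 °C for at least 48 hr. Growth read as ATP-dependent luminescence (CellTiter-Glo, 30 min at RT).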
# IL1B secr inh: inflammasome signaling inhibition, IL-1 beta readout | THP-1 LPS/ATP IL-1B secretion, AlphaLISA, 16 h; stronger effect = lower value | activity change, % at 57.5 µM | 360,000 tested, 4.7% active | AID 743279; in the data active means activity change below about -50%; inconclusive means mostly about -30% to -49%
#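 Secreted IL-1B measured by AlphaLISA bead assay after 16 h compound exposure of THP-1 cells; compounds (final up to 57.5 uM) added 1 h before LPS (250 ng/mL) and ATP (1.25 mM) stimulation; lower signal means less secretion.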
# RORgamma inh: ROR gamma (mouse) transcription inhibition; 310,000 tested, 5.4% active; Drosophila S2 Gal4-RORgamma UAS-luciferase reporter, 20 h; Potency, µM (titrated, usually from 53.6 µM), hits mostly inhibitors; P51450; AID 2551; further: nearly all actives have a fitted effect of over 60% in size
# Target sequence (P51450 whole entry, looked up, the tested form may be a part): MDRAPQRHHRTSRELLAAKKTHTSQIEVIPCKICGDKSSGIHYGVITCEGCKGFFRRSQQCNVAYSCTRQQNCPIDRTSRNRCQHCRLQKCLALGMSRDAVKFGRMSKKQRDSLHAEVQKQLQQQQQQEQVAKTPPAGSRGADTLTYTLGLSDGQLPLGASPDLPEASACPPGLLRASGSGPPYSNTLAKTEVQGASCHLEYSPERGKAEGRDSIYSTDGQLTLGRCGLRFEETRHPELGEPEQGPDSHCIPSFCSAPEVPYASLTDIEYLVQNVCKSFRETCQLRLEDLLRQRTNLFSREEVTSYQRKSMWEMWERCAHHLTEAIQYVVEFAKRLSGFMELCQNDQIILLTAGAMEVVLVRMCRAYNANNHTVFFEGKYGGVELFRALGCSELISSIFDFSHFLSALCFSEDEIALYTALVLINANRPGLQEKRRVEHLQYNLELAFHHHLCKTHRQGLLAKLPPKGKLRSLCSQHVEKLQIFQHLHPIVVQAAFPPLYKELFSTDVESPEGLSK
#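 Stable Schneider cell line, Gal4 DNA-binding domain fused to ROR gamma, UAS-luciferase. Cmpd 1 hr RT → CuSO4 700 uM final → 20 hr RT → luciferase reagent 10 min → luminescence.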
# Hits are given with their value; 0 = inactive; ? = inconclusive; - = no result shown; [ ] = dose if it differs, or a comment. Unless noted, the call rests on the fitted dose curve; in most records, active means well fitted curve in the direction sought with a large enough effect; inconclusive means small, poorly fitted or top-dose-only effect, or another doubt; inactive means no such curve, though single readings can be large; an effect the other way counts as inactive or inconclusive.
SMILES,ELG1 DNA repair,DT40 TDP1 CPT,Gal4-VP16 FLuc,DT40 TDP1 no CPT,IL1B secr inh,RORgamma inh
CS(=O)(=O)N(CC(=O)Nc1ccccc1F)C1CCCCC1,0,0,0,0,0,0
CCCn1c2ccccc2c2cnn(CC(=O)Nc3cccc(C(=O)OCC)c3)c(=O)c21,-,0,-,0,-,-
O=S(=O)(NCCc1csc(-c2ccc(F)cc2)n1)c1ccc(F)cc1F,-,16µM,-,21µM,-,-
NC(=O)c1[nH]cnc1N=NN(CCO)Cc1ccccc1,-,0,-,0,0,-
CCOc1ccc(OCCC(=O)Nc2cccc(S(=O)(=O)N3CCCC3)c2)cc1,0,?,-,?,0,-
Cc1ccccc1-n1nc(CO)c(C(=O)NCC(c2ccccc2)c2ccccc2)n1,-,?,-,20.6µM,-,-
COc1ccccc1N(C)S(=O)(=O)c1ccc(C(=O)N(C)Cc2ccc(OC(F)F)cc2)cc1,16µM,26µM,-,23µM,0,-
Cc1nc(NC(=O)c2ccccc2)sc1-c1cc(C(=O)O)nn1Cc1ccccc1,-,0,-,0,0,-
CCOC(=O)[C@@H]1[C@H]2COc3cc(OC)ccc3[C@@H]2N2C(=O)N(c3cccc(Cl)c3)C(=O)[C@@]12C,0,0,0,?,0,11.2µM
CC(C)CCN(C)C1CCN(S(=O)(=O)c2cccc(C(F)(F)F)c2)CC1,0,0,0,0,-53,0
Cc1ccc(S(=O)(=O)NNC(=O)c2ccc(C(=O)N(c3ccccc3)c3ccccc3)cc2)cc1,-,16µM,-,11µM,-,-
CCNS(=O)(=O)c1ccc(NC(=S)N2CCc3ccccc32)cc1,0,?,0,0,0,?
Cn1c(=O)c(-c2ccc(Cl)cc2)nc2cnc(Oc3ccccc3)nc21,-,0,0,0,-,0
CC(C)Cn1c(=O)c2ccccc2n2c(CCC(=O)NCc3ccc(Cl)cc3)nnc12,-,?,-,0,-,-
COC(=O)C1CCN(C(=O)C2CC(=O)N(c3ccc(C)c(Cl)c3)C2)CC1 (stereo not given),-,0,-,0,0,-
COc1ccc(/C=C/c2nc3ccccc3c(=O)n2-c2cccc(C(F)(F)F)c2)cc1,-,5.8µM,-,11.6µM,-,-
CCCCN(C(=O)CCCSc1nc2ccccc2[nH]1)c1c(N)n(Cc2ccccc2)c(=O)[nH]c1=O,0,0,0,0,-90,0
O=C(c1cc2ccccc2o1)N1CCN(C/C=C/c2ccccc2)CC1,0,15µM,0,?,-55,0
CN(Cc1ccccc1)C(=O)c1ccc(NC(=O)Cc2ccc(NC(=O)C3CCCN(C(=O)CCc4ccccc4)C3)cc2)cc1 (stereo not given),-,10.3µM,-,14.6µM,0,-
COc1ccccc1NC(=O)CN1CCN(c2ccc(F)cc2)CC1,-,?,-,?,0,-
CCOC(=O)N(C)c1c(CC)nc2c(OCc3ccccc3OC)cccn12,-,20.6µM,-,16.4µM,0,-
Cc1cc(C(=O)NCc2cccc(Cl)c2)c2ccccc2n1,0,0,0,?,0,0
O=C(Nc1cccc(-c2cccc(Cl)c2)c1)C1CCN(Cc2ccccn2)CC1,0,?,?,25.9µM,-73.9,20µM
CC(=O)Oc1cc2cccc(OC(C)=O)c(=O)c2c(OC(C)=O)c1OC(C)=O,0,4.6µM,0,18µM,0,0
Cc1nc2ccc(NC(=O)CCS(=O)(=O)c3ccccc3)cc2s1,?,0,?,0,0,0
CC(C)(C)C(=O)Nc1ccccc1C(=O)NCCC(=O)Nc1ccccc1,0,0,-,0,0,-
CC(OC(=O)CCN1C(=O)C2CC=CCC2C1=O)C(=O)Nc1ccc(F)cc1 (stereo not given),-,0,-,0,0,-
O=C(NCc1cccc(C(F)(F)F)c1)c1ccc2sc(C3=C[C@@H](O)[C@@H](O)[C@@H](CO)O3)nc2c1,-,12µM,-,12µM,0,-
Cc1ccc(C(C)NC(=O)c2cc(C)oc2C)cc1 (stereo not given),0,0,0,?,0,0
